# Source: paper PMC7819943, “Rice protein-binding microarrays: a tool to detect cis-acting elements near promoter regions in rice”
# The full ranking holds about 39,000 sequences; the median of “fluorescence intensity (a.u.)” is about 4,300, and the highest 2% start at about 39,000. Many of the other results were omitted from the sample, so the highest values are more common in it than they were.
# Target: T1, OsSMF1 (Oryza sativa, UniProt Q6ZLB0 1-436)
# T1 sequence: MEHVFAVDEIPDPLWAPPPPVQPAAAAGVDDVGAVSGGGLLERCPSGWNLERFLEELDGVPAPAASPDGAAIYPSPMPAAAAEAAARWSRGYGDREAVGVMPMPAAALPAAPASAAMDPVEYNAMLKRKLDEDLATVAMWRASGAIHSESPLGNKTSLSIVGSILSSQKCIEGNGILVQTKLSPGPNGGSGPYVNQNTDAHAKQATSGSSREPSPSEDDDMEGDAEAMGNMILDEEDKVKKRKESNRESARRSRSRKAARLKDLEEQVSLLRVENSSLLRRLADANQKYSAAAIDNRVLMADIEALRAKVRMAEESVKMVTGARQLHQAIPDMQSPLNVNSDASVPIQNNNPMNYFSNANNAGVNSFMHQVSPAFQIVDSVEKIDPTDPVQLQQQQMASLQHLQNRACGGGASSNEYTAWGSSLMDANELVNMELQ
# Experiment: protein-binding microarray (RPBM); PBS, 2% BSA, 51.3 ng/ul salmon testes DNA, 50 uM zinc acetate, 200 nM TF, 25 C, 1 h; high values mean tight binding
# Settings: protein: recombinant; tags: N-terminal polyhistidine and DsRed monomer fusion (pET32a); chain copies: 2; label: CyDye5-dUTP incorporated in the synthesized complementary strand; 3' TTTTT single-stranded linker to array surface; dsDNA, one strand shown
# How it was run: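 Per-feature fluorescence intensity (arbitrary units), read on an Axon 4000B scanner, is the binding signal. Transcription factors carrying an N-terminal polyhistidine tag and DsRed fusion were expressed in E. coli BL21-CodonPlus and purified on Ni–NTA. A custom Agilent array, made double-stranded by primer extension with Cy5-dUTP and blocked with 2% BSA, was incubated with 200 nM protein in PBS, 2% BSA, salmon testes DNA and 50 µM zinc acetate at 25 °C for 1 h and then washed.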
row,Sequence,binding signal
1,CTCACTGACGTAGGTTTATTGTACCTATTCTAATTAAGGCCGGAGTCACCTAGTGCAG,39400 fluorescence intensity (a.u.)
2,TGGTACAAGGATTTGTCCTGTCAACATGGCAATCCTCTGCCGGAGTCACCTAGTGCAG,3360 fluorescence intensity (a.u.)
3,TAAACACAATTCTCCCTAATTATTATTTCTGGATGATGAGCGGAGTCACCTAGTGCAG,41400 fluorescence intensity (a.u.)
4,GTGGTGCTACAGTAAATATTTGCTAATGATAGATTAATTACGGAGTCACCTAGTGCAG,7300 fluorescence intensity (a.u.)
5,CTATTTGTGTCTTGTGTACTTCAACGTCTTCCTCTTATGACGGAGTCACCTAGTGCAG,3680 fluorescence intensity (a.u.)
6,AGTCTCAGATCTACTTGCGGCGGCGAAGGCTCGGGAGGGGCGGAGTCACCTAGTGCAG,3530 fluorescence intensity (a.u.)
7,AAATTGCCACGTAAGTGCCATGTCATATGAAGACCGAGTCCGGAGTCACCTAGTGCAG,17800 fluorescence intensity (a.u.)
8,CTGCAGCAAACGACCAGCCATGTCACAGGTTGTGAAGGTCCGGAGTCACCTAGTGCAG,4600 fluorescence intensity (a.u.)
9,ACCCAACGGTGATGATGTCAGCTGACGTGGCGCCCCGGAGCGGAGTCACCTAGTGCAG,40500 fluorescence intensity (a.u.)
10,ACAAGTTGGAGCTACTTTCTTTTGAAATGACAGATCAACTCGGAGTCACCTAGTGCAG,3250 fluorescence intensity (a.u.)
11,GTGTGATTATCTTCTCCATACCATCTCGTGCTACATGCGCCGGAGTCACCTAGTGCAG,40000 fluorescence intensity (a.u.)
12,GGCCGCGTGCGTGTGTCCAAACCTTCTCCACGCATTTCCTCGGAGTCACCTAGTGCAG,4220 fluorescence intensity (a.u.)
13,TGTTCCTCCACGTCGCTCCGCCGCTCCGCCCGCCTTGCTTCGGAGTCACCTAGTGCAG,5090 fluorescence intensity (a.u.)
14,CCCTCCCTCCGCCTCCGCCCATCCAATTTCTTACCCCGTTCGGAGTCACCTAGTGCAG,3230 fluorescence intensity (a.u.)
15,TCCACCCCACGTCCTCCTCCTCCCCAGCAGTCCCACCCGCCGGAGTCACCTAGTGCAG,3570 fluorescence intensity (a.u.)
16,GCAAGAGATCCGAGAAGAGCAACATAACCCACAGGCCGCTCGGAGTCACCTAGTGCAG,3720 fluorescence intensity (a.u.)
17,CCATCACCTCGTCGTCCCCGTCACCGCGCCTCTCCCGCTGCGGAGTCACCTAGTGCAG,3780 fluorescence intensity (a.u.)
18,AGAGGTACGTAAAATGACACATGTGCCTCTTCATACGCTCCGGAGTCACCTAGTGCAG,3150 fluorescence intensity (a.u.)
19,GCGCGTTGCTGCTGACTCCGGAGCAAAATCGAGCGAGCGCCGGAGTCACCTAGTGCAG,3360 fluorescence intensity (a.u.)
20,TATGTCAATACTGTATGCATATATTAACATAAAATATCTCCGGAGTCACCTAGTGCAG,4760 fluorescence intensity (a.u.)
21,TAAGCGCCACATCAGTGCCACGTCGGATGAAGACCGAGTCCGGAGTCACCTAGTGCAG,25000 fluorescence intensity (a.u.)

row,Sequence,binding signal
1,TTGAATTGCCATTACAAGCAGAAACTGGGTAGCCCAGCAGCGGAGTCACCTAGTGCAG,14600 fluorescence intensity (a.u.)
2,ACTACAAATAGATCGAACAGAAACAGAGCATCACGACGACCGGAGTCACCTAGTGCAG,40300 fluorescence intensity (a.u.)
3,TTTGAAAATAATACTCCCTCCGTTTCATAATATAAGTGATCGGAGTCACCTAGTGCAG,3260 fluorescence intensity (a.u.)
4,AGCGGCAGTAGCAAGGGAGCTAGGCCCCGAAGGAAAACCGCGGAGTCACCTAGTGCAG,46000 fluorescence intensity (a.u.)
5,TCACATCCACGTATATTCCCTTCCCCTTCTCCAACCTTTCCGGAGTCACCTAGTGCAG,9390 fluorescence intensity (a.u.)
6,TAGTGTTTGTTTTGGGTTGTGCTCAGCTTAGCTCTGGTGTCGGAGTCACCTAGTGCAG,39800 fluorescence intensity (a.u.)
7,CGTAAGCGCCACGTTAATGCCACGTGGGGCGAAGACCTAGCGGAGTCACCTAGTGCAG,15100 fluorescence intensity (a.u.)
8,TGAGCACCTCATCCACGCGTCATGCATCTGTGTCGGGGCTCGGAGTCACCTAGTGCAG,45200 fluorescence intensity (a.u.)
9,GCTATATTAAACATTTGCTAATGACAAATTAATTAGCTTACGGAGTCACCTAGTGCAG,14700 fluorescence intensity (a.u.)
10,TTCAGCCTGTCATCGTCAATTCGTCATCAGTTCATCGCTCCGGAGTCACCTAGTGCAG,5390 fluorescence intensity (a.u.)
11,AAGAGGGAGGGGAGGGTTCGCGAACCAGTAGAAAACGGCTCGGAGTCACCTAGTGCAG,3390 fluorescence intensity (a.u.)
12,CCGCCGTGAAGCACACCACCACCAACCCCATCGCTCCCTCCGGAGTCACCTAGTGCAG,64500 fluorescence intensity (a.u.)
13,TGGGATGATCAAATGACTGCCACACTGTCATGTTCCTCTGCGGAGTCACCTAGTGCAG,3610 fluorescence intensity (a.u.)
14,CACGGGGTGGTCGCGGGTCACAGTGACGGACGGTGCACGGCGGAGTCACCTAGTGCAG,20200 fluorescence intensity (a.u.)
15,CTCGGGGTTAAGCAGAGGTTATCGTCCCCGCCGCAGGTTACGGAGTCACCTAGTGCAG,4020 fluorescence intensity (a.u.)
16,CACTCCGGCGTGACGGAGCCCTTCCCCGATGTGATGCCTACGGAGTCACCTAGTGCAG,32600 fluorescence intensity (a.u.)
17,ACGCCTCATCTCCAGTCCACGGCTCAACGTCCACGCACACCGGAGTCACCTAGTGCAG,3490 fluorescence intensity (a.u.)
18,TTTATTAATATATATATATATATATATATATATATATATACGGAGTCACCTAGTGCAG,7400 fluorescence intensity (a.u.)
19,ATAGCATCCTGTACACTCAAGTCATCCCTGACACACACACCGGAGTCACCTAGTGCAG,3850 fluorescence intensity (a.u.)
20,CCAAACTAAGAGTGTTCAAGGGGAGGGGAAAAGAGAAGATCGGAGTCACCTAGTGCAG,3660 fluorescence intensity (a.u.)
21,GGGCTCCATAATAGAGTGCCACACTAGCATGTTACGATATCGGAGTCACCTAGTGCAG,3510 fluorescence intensity (a.u.)
